# Sampled rows, rich in hits. Any-hit rate of the full collection: about 7.9%.
# HCV inhibitor: qHTS Assay for Inhibitors of Hepatitis C Virus (HCV); Huh7.5.1 HCVcc-Cre infection, luciferase reporter, 44 h; Potency, µM (top dose mostly 41.8 µM), without a hit: at the top dose activity change, negative = inhibition, usual class: inhibitors; actives 3.4% (n = 340,000); AID 651820, 2012; active means well fitted inhibition curve with a large enough effect; inconclusive means small, poorly fitted or top-dose-only effect, or another doubt; inactive means no such curve, though single readings can be large or run the other way; further: potency means the concentration at half of the fitted maximal effect
#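 1,000 cells/well; 4 h culture; + compound; + HCVcc-Cre (~0.5 moi); 44 h; luciferase substrate, RT 15 min; read 15 sec.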
# FMDV inh: High Throughput Screening for Foot and Mouth Disease Virus Antivirals; Potency, µM (highest dose often 57.9 µM), inactives show at the top dose activity change, negative = inhibition, most hits filed as inhibitors; FMDV antiviral cell-based qHTS; actives 1.2% (n = 410,000); calls by dose curve; tested in HEK293T cells; further: read-out not given here; potency means the concentration at half of the fitted maximal effect; nearly all actives have a fitted effect of over 45% in size
# MARV entry inh: qHTS for inhibitors of binding or entry into cells for Marburg Virus | Marburg virus pseudotyped entry inhibition, cell reporter | Potency, µM (series often up to 37.8 µM), for the others: at the highest dose activity change, negative = inhibition, hits mostly inhibitors | actives 1.8% (n = 300,000) | AID 540276, 2011; calls by dose curve; tested in HEK293 cells; further: potency means the concentration at half of the fitted maximal effect
# Lassa entry inh: qHTS for Inhibitors of binding or entry into cells for Lassa Virus; Lassa virus pseudotype entry inhibition, cell reporter; Potency, µM (series often up to 37.9 µM), inactives show at the top dose activity change, negative = inhibition, most hits filed as inhibitors; actives 1.2% (n = 300,000); AID 540256, 2011; calls by dose curve; tested in HEK293 cells; further: potency means the concentration at half of the fitted maximal effect; nearly all actives have a fitted effect of over 50% in size
# HCMV inh: qHTS Assay for inhibitors of the human cytomegalovirus (HCMV); activity change, negative = inhibition, % at 57.5 µM; HFF cells, HCMV-luciferase reporter, 72 h; active compounds read low; actives 4.5% (n = 410,000); AID 1259415, 2018; in the data active means activity change below about -60%; inconclusive means no clear call, values can overlap the other calls; inactive means above about -39%
#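 Cell-based, HFFs, 1000 cells/well, 16 h 37C; cpds in DMSO + HCMV-luc, MOI 1 PFU/cell; 72 h 37C; OneGlo luminescence after 5 min RT; norm. to buffer vs Salinomycin 10uM.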
# Starred values were filed as active, the others as inactive; ? = inconclusive; . = no result shown; [ ] = remark or other dose. On the % scale 0 is the no-effect control and ±100 the full control effect.
SMILES,HCV inhibitor,FMDV inh,MARV entry inh,Lassa entry inh,HCMV inh
COC(=O)[C@@H]1C=C[C@H](C)[C@H](CCOc2ccccc2)O1,.,.,-7.7%[14.2 µM],.,.
Cc1cccc(N2CCN(C(=O)C3CCN(C(=O)c4cc5sccc5n4C)CC3)CC2)c1C,.,?,-19.1%[46.1 µM],.,-20.9
Cc1cc2nn(-c3cccc4ccccc34)nc2cc1N,7.9%,37.9%,?,28.1%,34.7
Cc1c(O)c2c3c(cccc3c1O)C(=O)N(c1ccccc1)C2=O,?,22.4µM*,-38.1%,-17.1%,?
COc1cc2c(cc1OC)-c1c(OC)c(OC)cc3c1C(C2)N(C)CC3 (stereo not drawn),-32.1%,-14.2%,.,.,27.9
Cc1nnnn1/C(=C\c1ccccc1)C(=O)OCC(=O)N(C)C1CCS(=O)(=O)C1 (stereo not drawn),-9.8%,-24.0%,-29.8%[46.1 µM],-1.0%,.
O=C(Nc1ccc(S(=O)(=O)N(Cc2ccccc2)c2ccccc2)cc1)c1ccc(F)cc1,.,-11.4%,-3.9%[46.1 µM],?,4.4
COc1ccc(NC(=O)C(CCCCNC(=O)OC(C)(C)C)NC(=O)OCc2ccccc2)cc1 (stereo not drawn),0.9%,-28.5%,9.7%,2.06µM*,-17.9
Cc1ccccc1OCCC(=O)N(Cc1ccccc1)c1c(N)n(Cc2ccccc2)c(=O)[nH]c1=O,?,0.0%,3.7%,11.2µM*,.
COc1ccc(NC(=S)NC(NC(=O)c2cccc(C)c2)C(Cl)(Cl)Cl)c([N+](=O)[O-])c1 (stereo not drawn),?,-2.9%,?,?,-10.9
O=C(Nc1ccc2oc(=O)ccc2c1)c1ccc(-c2cccc([N+](=O)[O-])c2)o1,8.91µM*,31.6µM*,?,?,-39.0
CN1CCN(/N=C/c2ccc(-c3ccccc3)cc2)CC1,-26.7%,1.0%,?,?,-85.5*
COc1cc(OC)c(/C=N/NC(=O)c2ccc(NC(C)=O)cc2)cc1Br,-5.6%,5.0%,?,10.8%,-21.9
O=C(NNC(=O)c1cccc(S(=O)(=O)N2CCc3ccccc32)c1)c1ccccc1,5.01µM*,0.0%,?,?,?
CCc1n[n+](CC(=O)c2ccccc2)c(N)s1,-10.9%,-51.9%,?,7.94µM*,-7.4
CCOc1ccc(NC(=S)N(CCCN2CCCC2)Cc2cccn2Cc2ccc(Cl)cc2)cc1,?,-14.7%,-23.7%[46.1 µM],-9.4%,-24.4
CCCOc1c(OC)cccc1C1CC(=O)Nc2cc3c(cc21)OCO3 (stereo not drawn),11.2µM*,?,?,7.08µM*,-19.1
CCOC(=O)Nc1cccnc1Sc1ccc(Cl)cc1,1.4%,-2.8%,-12.3%[46.1 µM],20.0%[46.1 µM],-10.3
Cc1c(NC(=O)/C(C#N)=C/c2ccc(-c3ccc(Cl)cc3)o2)c(=O)n(-c2ccccc2)n1C,?,25.1µM*,?,?,?
CCn1c(SCC(=O)Nc2nc(-c3ccc(C)cc3)cs2)nnc1-c1ccccc1O,6.31µM*,15.8µM*,?,?,-70.1*
CCOC(=O)c1ccccc1NC(=O)CSc1nc(=O)[nH]c2c1CCC2,.,-17.6%,.,3.3%[46.1 µM],-9.4
O=C(COC(=O)CNC(=O)c1ccco1)NCCN1C(=O)CSC1=O,-3.7%,8.0%,19.5%,5.1%,-62.0*
Cc1ccc(Cn2c(NCCc3ccccc3)nc3c2c(=O)n(C)c(=O)n3C)cc1,3.98µM*,15.8µM*,?,?,-69.1*
Cc1ccc(Cl)cc1-c1cc(C(=O)N2CCc3ccccc3C2)[nH]n1,.,9.3%,.,.,-98.4*
NC(=O)CC(NC(=O)Cc1cccc2ccccc12)c1ccc(NCCc2ccc(F)cc2)c([N+](=O)[O-])c1 (stereo not drawn),6.0%,-5.1%,.,.,-67.5*
SMILES,HCV inhibitor,FMDV inh,MARV entry inh,Lassa entry inh,HCMV inh
O=C(NCCCn1ccnc1)c1cc2nc(-c3ccc(Br)cc3)cc(C(F)(F)F)n2n1,7.08µM*,-0.7%,?,?,-11.0
CCOC(=O)c1cc2c(=O)n3ccccc3nc2n(CC2CCCO2)c1=NC(=O)c1ccc(OCC)cc1 (stereo not drawn),.,-23.3%,-29.3%[46.1 µM],-0.4%[46.1 µM],10.6
Fc1ccccc1-c1noc2nc(Oc3cccc(N4CCOCC4)c3)ccc12,.,.,.,.,-28.9
Cc1ccc2[nH]c(-c3cccc(F)c3)cc(=O)c2c1,?,38.2%,?,-13.5%,-68.9*
CCc1ccc(C(=O)CSc2nc(-c3ccccc3)nc3c2CCCC3)cc1,.,-13.4%,?,12.0%[46.1 µM],12.2
CC(C)C[C@H](NC(=O)c1nc[nH]c1C(=O)N1CCNCC1)C(=O)OC(C)(C)C,12.0%,-7.9%,.,.,-19.2
CC(C)(C)OC(=O)NCCCC[C@H](NC(=O)c1nc[nH]c1C(=O)NCC(=O)OCc1ccccc1)C(=O)OC(C)(C)C,1.6%,-24.7%,.,.,-89.4*
Cc1onc(-c2c(F)cccc2Cl)c1C(=O)Nc1cc(S(=O)(=O)N2CCCCC2)ccc1O,?,?,?,?,-100.2*
CNC(=O)c1ccc(-c2sc3nc(N4CCOCC4)c4c(c3c2N)CCCC4)o1,11.2µM*,?,-14.7%,-2.5%,-11.0
CN(C)C(=O)c1cnc(-c2ccccc2)nc1-c1ccccc1,-8.8%,-12.8%,?,-2.0%,-62.2*
CCn1c(NCc2cc(Cl)ccc2O)nc2ccccc21,31.6µM*,-23.6%,.,.,0.0
Cc1ccc(CNc2nc(NC(C)C)nc3ccsc23)c(C)c1,.,-28.9%,.,.,-8.0
COc1ccccc1-c1nc2c(c(SCc3cccc(Cl)c3)n1)Cc1c(CO)cnc(C)c1O2,.,?,.,-6.8%[46.1 µM],2.8
COc1cc(C(=O)OCC(=O)N2c3ccccc3NC(=O)C2(C)C)ccc1OCC(C)C,6.31µM*,?,?,?,-11.9
CCN(CC)S(=O)(=O)c1ccc2oc(Nc3ccc(OC)cc3OC)nc2c1,10µM*,-19.8%,-0.4%[46.1 µM],-9.4%,4.1
Cc1ncc(CO)c(/C=N/N=C/c2ccccc2O)c1O,0.1%,3.0%,27.9%,?,84.9
CCCN1C(=O)COc2ccc(-c3n[nH]c(=O)c4ccccc34)cc21,-22.9%,?,10µM*,-1.7%[46.1 µM],-101.8*
Cc1ccc(CN2C(=O)C(Cc3ccccc3)Nc3ncnc(N4CCOCC4)c32)cc1 (stereo not drawn),.,0.0%,.,.,-19.6
CNC(=O)c1ccc(-c2sc3nc(N4CCOCC4)c4c(c3c2N)CC(C)(C)OC4)o1,?,-14.0%,?,?,115.7
CC(C)(CCO)Nc1ncnc2onc(-c3ccc(F)cc3)c12,1.6%,-22.6%,-3.1%[46.1 µM],9.6%[46.1 µM],-64.0*
O=C(O)c1ccc2c3c(cccc13)C(=O)N(c1ccccc1)C2=O,4.5%,-11.7%,-1.6%,2.8%,-39.7
O=C(Nc1ccccc1)N1CC(=O)N2[C@@H](CO)[C@H](c3ccc(Br)cc3)[C@@H]2C1,.,.,.,.,-6.4
COc1ccc(S(=O)(=O)N(CC(=O)Nc2cccnc2)c2ccc(Cl)cc2)cc1,.,-6.5%,-6.0%[46.1 µM],?,-103.7*
CCCCCCCC=CC1=CC2(C)CC1(C)C(CCCCCCC)CC2=O (stereo not drawn),.,.,17.0%[14.2 µM],.,.
O=C(Nc1ccc(Oc2ccccc2)cc1)C1CCN(S(=O)(=O)c2ccccc2)CC1,.,?,3.4%[46.1 µM],-1.4%[46.1 µM],-82.4*
c1ccc2c(-c3c[nH]c4ccccc34)c3ccccc3nc2c1,?,-35.5%,?,-7.1%,-90.5*

# From PubChem BioAssay
